This is an account of results in PubChem BioAssay AID504834 (National Center for Advancing Translational Sciences (NCATS), 2011).

About 22,000 (6.9%) of roughly 320,000 compounds were called active. Not shown: some 27% with an inconclusive outcome. This is one part of a sample in which actives are shown more often than they occur. A number with no mark means an inactive call. The call rests on the fitted dose curve; in most records, active means well fitted inhibition curve with a large enough effect; inconclusive means small, poorly fitted or top-dose-only effect, or another doubt; inactive means no such curve, though single readings can be large or run the other way.
On the % scale 0 is the no-effect control and ±100 the full control effect; potency means the concentration at half of the fitted maximal effect.

The test can be described thus: Primary qHTS for delayed death inhibitors of the malarial parasite plastid, 96 hour incubation. As to conditions: P. falciparum luciferase reporter growth; series mostly up to 28.7 µM; activity change, negative = inhibition: at the top concentration. The text has this:
The goal of this screen is to discover new antimalarial compounds that act by inhibiting the development of the apicoplast in the malarial parasite Plasmodium falciparum. The biochemical processes that make this organelle essential for erythrocytic stage parasites are not well understood. However, antibiotics such as azithromycin and tetracycline, which target the apicoplast translational machinery, have a potent antimalarial effect.
We have developed a cell-based assay that measures parasite growth based on the expression of an integrated copy of a firefly luciferase reporter. To detect small molecules that cause this "delayed death" phenotype, erythrocytes infected with the luciferase-expressing parasites were incubated with compounds for either one or two generations, corresponding to 48 and 96 hours, respectively. Compounds that inhibit parasite growth in the second generation, but not the first, should be enriched in antimalarials that target the apicoplast. Growth inhibition is detected by a decrease in luciferase activity.
Assay Provider: David Fidock and Eric Ekland, Columbia University
Keywords: NIH Roadmap, MLPCN, MLI, MLSMR, qHTS, NCGC, qHTS, malaria, luciferase, viability
Four microliters of infected erythrocytes (2% hematocrit, 0.05% parasitemia final concentration) in culture medium were dispensed and the plates incubated for 96 hours at 37 C in 5% CO2. Two microliters of luciferase detection reagent was added and luminescence was detected by a ViewLux (PerkinElmer) reader.
Background: Quantitative high-throughput screening tests each substance at several concentrations.
In the case of `O=C(NCc1ccco1)C1CCCN(S(=O)(=O)c2cccc3nonc23)C1` (configuration not stated), the “activity change, negative = inhibition” value was 22%.

For the compound `CC(Oc1ccccc1)C(=O)Nc1c2c(nn1-c1ccccc1)CS(=O)C2` (configuration not stated), the “activity change, negative = inhibition” value is -11.3%.

Consider `O=C(Nc1ccccc1C(=O)NCCCn1ccnc1)c1ccc(Cl)cc1Cl`, for which the “activity change, negative = inhibition” value is -16.7%.

`c1ccc2c(c1)CCc1snnc1-2`: the “activity change, negative = inhibition” value was -21.5%.

For `COc1ccccc1CNC(=O)COn1nnc2ccc(S(=O)(=O)N3CCOCC3)cc21`, the “activity change, negative = inhibition” value was -2.01%.

On to `COc1ccc2cc(C3=CC(=O)C[C@H](c4ccc5c(c4)OCO5)C3)ccc2c1`, for which the “activity change, negative = inhibition” value was -36.2%.

For `NC(=O)c1nsc(C(=O)N(CCCN2CCOCC2)C(C(=O)NC2CCCCC2)c2ccc(Cl)cc2)c1N` (configuration not stated), the “activity change, negative = inhibition” value was 4.88%.

With `CC(=O)NCC(=O)N1CCC(n2nccc2NC(=O)CCCc2ccccc2)CC1`, the “activity change, negative = inhibition” value was 21.2%.

With `COc1ccccc1-c1cnn2c(N3CCOCC3)cc(C)nc12`, the “activity change, negative = inhibition” value was 136%.

With `Cc1ccc(-n2ncc3c2CCCC3NC(=O)c2cnccn2)cc1C` (configuration not stated), the “activity change, negative = inhibition” value was 27.8%.

For `Cc1ccc(-n2ncc3c2ncn2nc(-c4ccco4)nc32)c(C)c1`, the “activity change, negative = inhibition” value was 44.3%.

Regarding `COc1cc(C(C)=O)ccc1OC(=O)CN1C(=O)c2ccccc2C1=O`, the “activity change, negative = inhibition” value was 13.4%.

On to `Cc1nnc2n1N=C(c1ccccc1)CS2`, for which the “activity change, negative = inhibition” value is 22%.

In the case of `COc1ccccc1CNS(=O)(=O)CC12CCC(CC1=O)C2(C)C` (configuration not stated), the “activity change, negative = inhibition” value is -8.22%.

Turning to `O=C(OC(C(=O)NC1CCCC1)c1ccc(F)cc1)c1ccno1` (configuration not stated), the “activity change, negative = inhibition” value is 13.4%.

For the compound `COc1cccc(NC(=O)c2ccccc2N(Cc2ccccc2)S(C)(=O)=O)c1`, the “activity change, negative = inhibition” value was -17.8%.

For the compound `Cc1ccc(S(=O)(=O)N(CC(=O)N2CCc3ccccc3C2)c2cccc(Cl)c2)cc1`, the Potency is 8.28 µM (active).

As for `CC1=NNC(=O)C1CC(=O)N/N=C/c1ccncc1` (configuration not stated), the “activity change, negative = inhibition” value was 31.8%.

As for `CCC(=O)N(C)C(c1ccccc1Cl)c1nnnn1-c1c(C)cccc1C` (configuration not stated), the Potency is 9.28 µM (active).

For `O=C(NCc1ccc2c(c1)OCO2)C(=O)NCC1OCCN1S(=O)(=O)c1ccc(F)cc1` (configuration not stated), the “activity change, negative = inhibition” value was -14.7%.

For the compound `COc1ccc(/C=C/C(=O)c2cc(Br)ccc(=O)c2O)cc1`, the Potency was 10.4 µM (active).

For the compound `Cc1cc(N2CCN(Cc3ccc4c(c3)OCO4)CC2)n2ncnc2n1`, the “activity change, negative = inhibition” value is 39.4%.

Turning to `COc1ccc(Cl)cc1S(=O)(=O)Nc1cccc(C(=O)O)c1`, the Potency is 10.4 µM (active).

With `CCOC(=O)c1ccc(S(=O)(=O)N(CCO)Cc2cc3cc(OC)c(OC)cc3[nH]c2=O)cc1`, the “activity change, negative = inhibition” value is -9.56%.

Regarding `COc1ccc(N(CCC(=O)NCCc2ccccc2)S(=O)(=O)c2ccc(C)cc2C)cc1`, the “activity change, negative = inhibition” value was 28%.

As for `O=c1onc(-c2c(F)cccc2F)n1-c1ccccc1Cl`, the “activity change, negative = inhibition” value is -7.75%.

In the case of `Oc1ccccc1CN1CCN(C(c2ccccc2)c2ccccc2)CC1`, the Potency was 0.828 µM (active).

Consider `CC(=O)NCC(=O)NC1CCCc2c1cnn2-c1ccccc1F` (configuration not stated), for which the “activity change, negative = inhibition” value was -6.37%.

With `COc1cccc(CNC(=O)C2CCN(S(=O)(=O)c3cccc4cccnc34)CC2)c1`, the “activity change, negative = inhibition” value was 13.2%.

Regarding `O=C1NNC(c2ccccc2)=N/C1=C\c1ccc(Cl)cc1`, the Potency was 8.28 µM (active).

On to `FC(F)(F)c1cccc(-c2nc(COc3ccc(Cl)cc3Cl)no2)c1`, for which the “activity change, negative = inhibition” value is -2.32%.

`COc1ccc(Cl)cc1C(=O)OCC(=O)NCc1cccs1`: the “activity change, negative = inhibition” value was -13.3%.

On to `CCCn1nc(C(=O)N2CCCc3ccccc32)c2ccccc2c1=O`, for which the “activity change, negative = inhibition” value is -23.3%.

`CC(=O)N=c1ncn(CC(COC(C)=O)OC(C)=O)c2nc[nH]c12` (configuration not stated): the Potency was 7.38 µM (active).

For `CC[C@@H](C)[C@H](NC(=O)CCc1c(C)c2cc3c4c(oc3c(C)c2oc1=O)CCCC4)C(=O)O`, the “activity change, negative = inhibition” value was 7%.

Consider `O=C(O)C1=C[C@H](c2cccs2)C[C@H](OCCCCO)O1`, for which the “activity change, negative = inhibition” value was 40.2%.

On to `CC(CN1CCOCC1)c1ccccc1` (configuration not stated), for which the “activity change, negative = inhibition” value was 25.6%.

Turning to `COc1ccc(CN2CC(C(=O)NC3CCCCC3)CC2=O)cc1` (configuration not stated), the “activity change, negative = inhibition” value is 23.7%.

For `Cc1ccc(S(=O)(=O)n2cccc2CO)cc1`, the “activity change, negative = inhibition” value was 73.9%.

As for `COc1ccccc1C(=O)NC(CCSC)C(=O)NNC(=O)c1ccccc1C` (configuration not stated), the “activity change, negative = inhibition” value is 8.05%.

Turning to `COc1ccc(C(=O)NC(C)CCc2ccccc2)c(OC)c1` (configuration not stated), the “activity change, negative = inhibition” value was -22.5%.

For the compound `COc1nc(Oc2ccc(=O)n(C)n2)nc(N(C)C)n1`, the Potency is 3.7 µM (active).

Take `O=C(COc1ccc(F)cc1)N(CC1=CCS(=O)(=O)C1)c1ccccc1`: the “activity change, negative = inhibition” value is 8.32%.

For `Cc1cc(OCCCCOc2ccc(C#N)cc2)ccc1[N+](=O)[O-]`, the “activity change, negative = inhibition” value was 12.6%.

`CCCOc1ccc(CNC(=O)C2CCN(c3nn4c(=O)cc(C)nc4s3)CC2)cc1`: the Potency was 11.7 µM (active).

Regarding `CC(C)C[C@@H](CO)N1CCN(Cc2ccc(O)cc2)CCC1=O`, the “activity change, negative = inhibition” value was 78.9%.

In the case of `Cc1onc(-c2ccccc2)c1C(=O)N1CCN(S(=O)(=O)c2ccccc2C(F)(F)F)CC1`, the “activity change, negative = inhibition” value was 3.53%.

For the compound `C=CCn1c(COc2ccccc2)nnc1SCC(=O)NCC(=O)OCC`, the “activity change, negative = inhibition” value is 4.6%.

For the compound `O=C(NCc1cccnc1)Nc1cccc(NC(=O)NCc2cccnc2)c1F`, the “activity change, negative = inhibition” value is 12.5%.

As for `COc1ccc(N2CCN(CCNC(=O)CCN3C(=O)COc4ccccc43)CC2)cc1`, the “activity change, negative = inhibition” value was 24.2%.

As to `COc1ccc(-c2nn(-c3ccccc3)cc2C(=O)Nc2nccs2)cc1OC`, the “activity change, negative = inhibition” value was -1.92%.

On to `CS(=O)(=O)c1ccc(Cl)c(NC(=O)COC(=O)c2cccc(S(=O)(=O)N3CCCC3)c2)c1`, for which the “activity change, negative = inhibition” value is 36%.
